Assay results reported in the supplement of paper PMC10981050.
Several values for one entry are separate records, joined by “and”; a condition that tells them apart may be missing. Equal values may be shown once. Where a name gives a salt, the structure may show the parent alone.

Tests used:
Assay in all cases: cell viability relative to vehicle control; higher = less cytotoxic
Settings in all cases: 10 µM
K562 = tested on: K562
In short: (§1)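 Screening covered the Selleck bioactive, kinase and epigenetic probe libraries, less identity-inconsistent compounds, on CRISPR-edited mutant clones and isogenic wild-type clones of four leukaemia lines. Cells, at 2000 per well in 50 µL medium, received a single 10 µM acoustically dispensed dose. After 48 h the supernatant was removed and CellTiter-Glo luminescence was read. Viability was analysed in Genedata Screener as percent of the on-plate vehicle control.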

MARIMO = tested on: MARIMO
In short: as §1

MOLM14 = tested on: MOLM14
In short: as §1

OCI-AML2 = tested on: OCI-AML2
In short: as §1

Row | SMILES | cell viability (K562; SRSF2 genotype: SRSF2 P95H/wt) | cell viability (K562; SRSF2 genotype: SRSF2 wt/wt) | cell viability (MARIMO; SRSF2 genotype: SRSF2 P95H/wt) | cell viability (MARIMO; SRSF2 genotype: SRSF2 wt/wt) | cell viability (MOLM14; SRSF2 genotype: SRSF2 P95H/wt) | cell viability (MOLM14; SRSF2 genotype: SRSF2 wt/wt) | cell viability (OCI-AML2; SRSF2 genotype: P95H/wt) | cell viability (OCI-AML2; SRSF2 genotype: wt/wt)
1 | CCOc1cn(-c2ccc(F)cc2C)nc1C(=O)Nc1ccc(Oc2ccnc3cc(OC)c(OC)cc23)c(F)c1 | 23.1% and 45.6% | 25.2% | 89.3% | 90.4% | 24.9% | 19.6% | 48.1% | 52.9%
2 | c1ccc(Cn2c(-c3ccc(OCC(C4CCNCC4)n4c(-c5ccccc5)nc5ccccc54)cc3)nc3ccccc32)cc1 (configuration not stated) [Deltarasin] | 0.43% and 0.39% | 0.44% | 0.34% | 0.33% | 0.28% | 0.28% | 0.24% | 0.3%
3 | CC(=O)O[C@@]12CO[C@@H]1C[C@H](O)[C@@]1(C)C(=O)[C@H](O)C3=C(C)[C@@H](OC(=O)[C@H](O)[C@@H](NC(=O)OC(C)(C)C)c4ccccc4)C[C@@](O)([C@@H](OC(=O)c4ccccc4)[C@H]21)C3(C)C [Docetaxel (Taxotere)] | 25.3% and 36.8% | 34.7% | 6.89% | 5.5% | 7.8% | 4.57% | 7.58% | 13.3%
4 | O=C(Nc1cc(Cl)cc2c1[nH]c1cnccc12)c1cccnc1 | 89% and 95.7% | 88.8% | 111% | 116% | 85.2% | 101% | 86.8% | 85.9%
5 | CC1=C[C@]2(O)O[C@@]3(CC2=C(C)C)[C@@H](C)CC[C@@H]13 [Curcumenol] | 106% and 103% | 99.5% | 96.5% | 109% | 102% | 99% | 88.6% | 99%
6 | CCc1cccc(CC)c1NC(=O)N1Cc2[nH]nc(NC(=O)c3ccc(N4CCN(C)CC4)cc3)c2C1 | 29.9% and 41.4% | 25.5% | 69.2% | 70.3% | 19.8% | 13.4% | 12.8% | 23.3%
7 | CCCCCCCCCCCCCCCCn1cc[n+](Cc2ccccc2)c1C | 0.26% and 0.36% | 0.22% | 0.21% | 0.19% | 0.01% | 0% | 0.05% | 0.07%
8 | Cc1cc(CS(=O)(=O)c2ccccc2)cc(OCc2ccc(CN3CCC[C@@H]3CO)cc2)c1 | 98.9% and 101% | 95.6% | 98.9% | 103% | 96.5% | 104% | 98.7% | 92.6%
9 | C[C@H]1CO[C@@H]2Cn3cc(C(=O)NCc4ccc(F)cc4F)c(=O)c(O)c3C(=O)N12 | 84.6% and 81.9% | 71.5% | 90.2% | 95.4% | 92.8% | 88.8% | 83.9% | 86.6%
10 | COc1ccc(S(=O)(=O)NCc2ccc(C(=O)NCCc3ccc(Cl)cn3)cc2)cc1 | 83.3% and 86.3% | 81.6% | 84.3% | 105% | 83.4% | 90.9% | 92.7% | 104%
11 | OCC1(O)COc2cc(O)ccc2-c2cc(O)c(O)cc2C1 (configuration not stated) [Protosappanin B] | 93.9% and 95.9% | 95.7% | 100% | 97.1% | 102% | 96.2% | 97.3% | 99.5%
12 | O=C(Nc1ccccc1Br)N[C@@H]1CCN(c2ccc(C(F)(F)F)cn2)C1 | 88.5% and 90.8% | 91.5% | 89.3% | 101% | 98.5% | 99.3% | 78.4% | 89.7%
13 | N=C(N)Nc1ccc(C(=O)Oc2ccc3cc(C(=N)N)ccc3c2)cc1 [Nafamostat mesylate] | 90.4% and 98.9% | 89.4% | 77.2% | 76% | 94.2% | 89.4% | 83.2% | 85.1%
14 | O=C(O)Cc1ccc2c(c1)C(=O)c1ccccc1CO2 [Isoxepac] | 104% | 105% | 106% | 105% | 100% | 105% | 105% | 105%
15 | CNc1cc(-c2cccc(Cl)c2Cl)nc(N)n1 | 15.8% and 28.9% | 29.6% | 12.2% | 9.54% | 9.14% | 2.78% | 6% | 11.5%
16 | CCOC(=O)C1=C(N)Oc2ccc(Br)cc2C1C(C#N)C(=O)OCC (configuration not stated) | 84.9% and 89.9% | 86.5% | 65.6% | 56% | 48.6% | 74.9% | 67.4% | 66%
17 | COC1C(O)C(O)C(O)C(O)C1O (configuration not stated) [Sequoyitol] | 102% and 107% | 110% | 110% | 99.1% | 105% | 109% | 99.7% | 106%
18 | C[C@H](N[C@@H](CCc1ccccc1)C(=O)O)C(=O)N1CCC[C@H]1C(=O)O [Enalaprilat dihydrate] | 103% and 100% | 100% | 98.7% | 109% | 102% | 103% | 99.4% | 108%
19 | O=c1ccoc2cc(O)ccc12 [7-Hydroxy-4-chromone] | 102% and 95.6% | 93.5% | 99.1% | 104% | 98.9% | 104% | 97.1% | 96.3%
20 | OC[C@H]1O[C@@H](n2cnc3c(O)nc(O)nc32)[C@H](O)[C@@H]1O [Xanthosine] | 101% and 100% | 96% | 99.9% | 101% | 99.6% | 98.5% | 93.2% | 99.7%

Row | SMILES | cell viability (K562; SRSF2 genotype: SRSF2 P95H/wt) | cell viability (K562; SRSF2 genotype: SRSF2 wt/wt) | cell viability (MARIMO; SRSF2 genotype: SRSF2 P95H/wt) | cell viability (MARIMO; SRSF2 genotype: SRSF2 wt/wt) | cell viability (MOLM14; SRSF2 genotype: SRSF2 P95H/wt) | cell viability (MOLM14; SRSF2 genotype: SRSF2 wt/wt) | cell viability (OCI-AML2; SRSF2 genotype: P95H/wt) | cell viability (OCI-AML2; SRSF2 genotype: wt/wt)
21 | Cc1ccc(NCCCc2ccccc2)c(N)c1 | 74.3% and 88.2% | 83.1% | 48.2% | 72.4% | 69% | 72.5% | 60.8% | 63.5%
22 | N=C1CCCN1Cc1[nH]c(=O)[nH]c(=O)c1Cl [Tipiracil hydrochloride] | 101% and 109% | 104% | 109% | 112% | 110% | 105% | 102% | 94.7%
23 | CCCCCC1C(=O)CCC1CC(=O)OCCC (configuration not stated) [Prohydrojasmon] | 100% and 102% | 109% | 98.6% | 98.6% | 95.8% | 106% | 110% | 118%
24 | C[C@H]1[C@H](C)CC[C@]2(C(=O)O[C@@H]3O[C@H](CO[C@@H]4O[C@H](CO)[C@@H](O[C@@H]5O[C@@H](C)[C@H](O)[C@@H](O)[C@H]5O)[C@H](O)[C@H]4O)[C@@H](O)[C@H](O)[C@H]3O)CC[C@]3(C)C(=CC[C@@H]4[C@@]5(C)C[C@@H](O)[C@H](O)[C@@](C)(CO)[C@@H]5[C@H](O)C[C@]43C)[C@H]12 [Madecassoside] | 106% and 105% | 103% | 99.8% | 111% | 97.8% | 106% | 99.9% | 110%
25 | C[C@H]1O[C@@H](O[C@H]2CC[C@@]3(C)[C@@H](CC[C@]4(C)[C@@H]3C=CC3=C5CC(C)(C)CC[C@]5(CO)[C@@H](O)C[C@]34C)[C@]2(C)CO)[C@H](O[C@@H]2O[C@H](CO)[C@@H](O)[C@H](O)[C@H]2O)[C@@H](O[C@@H]2O[C@H](CO)[C@@H](O)[C@H](O)[C@H]2O)[C@H]1O [Buddlejasaponin IVb] | 96.5% and 97% | 97.8% | 98.4% | 108% | 98.3% | 102% | 101% | 106%
26 | C[C@H]1C[C@H]2[C@@H]3CCC4=CC(=O)C=C[C@]4(C)[C@H]3C(=O)C[C@]2(C)[C@@]1(O)C(=O)CO [Betapar (Meprednisone)] | 98.4% and 97.3% | 93% | 101% | 106% | 105% | 105% | 89% | 104%
27 | C[C@@H](Oc1cc(-c2cnn(C3CCNCC3)c2)cnc1N)c1c(Cl)ccc(F)c1Cl | 1.39% and 1.02% | 1.8% | 23.6% | 16.2% | 0.46% | 0.63% | 0.4% | 1.89%
28 | COc1cccc2cc(-c3nc([C@H]4CC[C@H](C(=O)O)CC4)n4ncnc(N)c34)[nH]c12 | 36.1% and 37% | 32.9% | 51.5% | 47.1% | 29.4% | 24.9% | 26.5% | 27.5%
29 | COc1ccc(-c2cc(=O)c3c(O)cc(O)cc3o2)cc1O [Diosmetin (Luteolin 4-methyl ether)] | 86.7% and 96.9% | 83.9% | 105% | 121% | 50.9% | 53.6% | 81% | 74.6%
30 | COc1cc(N2CCC(N3CCN(C)CC3)CC2)ccc1Nc1ncnc(Nc2ccccc2S(=O)(=O)C(C)C)n1 | 84.8% and 91% | 80.8% | 56.7% | 48.3% | 28.4% | 31.1% | 12.6% | 21.9%
31 | Cc1c(C(=O)NN2CCCCC2)nn(-c2ccc(Cl)cc2Cl)c1-c1ccc(Cl)cc1 | 81.6% and 88% | 74.5% | 93.7% | 93% | 88.5% | 87% | 91.8% | 90.9%
32 | COc1ccc(C2CC(=O)c3c(O)cc(OC4OC(COC5OC(C)C(O)C(O)C5O)C(O)C(O)C4O)cc3O2)cc1 (configuration not stated) [Didymin] | 107% and 103% | 112% | 108% | 105% | 106% | 111% | 104% | 103%
33 | Cc1cccc(C)c1NC(=O)c1cc(S(N)(=O)=O)c(Cl)cc1O [Xipamide] | 101% and 94.8% | 104% | 103% | 113% | 101% | 107% | 97.5% | 106%
34 | OCc1ccc(-c2ccc(-c3ccc(CO)s3)o2)s1 | 56.7% and 54.9% | 7.66% | 63.2% | 66% | 11.3% | 8.82% | 9.11% | 18.3%
35 | Nc1nc(N)nc(-c2cc(Cl)ccc2Cl)n1 [Irsogladine] | 95.2% and 105% | 97.1% | 102% | 113% | 101% | 103% | 108% | 101%
36 | CC(C)n1cnc2c(NCCc3ccc(O)cc3)nc(-c3csc4ccccc34)nc21 [StemRegenin 1] | 50.9% and 50.1% | 56% | 84.6% | 92.4% | 64.5% | 89.6% | 86.8% | 83.5%
37 | COc1ccc(/C=C/C(=O)c2c(O)cc(OC)cc2OC)cc1 [Flavokawain A] | 95.5% and 92.8% | 92.7% | 78.9% | 82.6% | 72.6% | 103% | 71.2% | 74.3%
38 | CC(C)OC(=O)CCC/C=C\C[C@@H]1[C@@H](/C=C/[C@@H](O)COc2cccc(C(F)(F)F)c2)[C@H](O)C[C@@H]1O [Travoprost] | 67.1% and 66.4% | 65% | 57.9% | 40.1% | 79.1% | 94.4% | 23.5% | 37.8%
39 | COc1ccc2[nH]c([S@@+]([O-])Cc3ncc(C)c(OC)c3C)nc2c1 [NEXIUM (esomeprazole magnesium)] | 101% and 97.4% | 104% | 97% | 107% | 92% | 98.6% | 90.5% | 94.8%
